# Measured values reported in ChEMBL document CHEMBL4513216, “Probing the Open Global Health Chemical Diversity Library for Multistage-Active Starting Points for Next-Generation Antimalarials” (ACS Infect Dis, 2020).
# Out of some 68,000 compounds screened, about 2,700 (4%) showed an effect of 50% or more. The full list was thinned out, with strong results kept by preference.
# Test system: Plasmodium berghei
# Assay: Screen against P. berghei liver stage (PbLuc), transformed with Luciferase, at 2uM
# Format: functional, HepG2
# Conditions: tested at 2 uM
row,Compound,INHIBITION
1,COCCS(=O)(=O)NCC(C)c1cccc(C)c1 (stereo not given),72.49%
2,CN(C)CCNC(=O)c1cc(-c2cnc(N3CCCC3)nc2)cn1C,9.79%
3,COc1cc(COCC2CCN(Cc3cccnc3)CC2)cc(OC)c1,20.76%
4,COc1ncccc1CNCc1c(C)nn(C)c1N1CCOCC1,40.24%
5,CCc1cnc(CN(C(C)=O)C2CCN(CC3(O)CCCCC3)C2)o1 (stereo not given),43.79%
6,Cc1ccc(CN2CC[C@@H](O)[C@@H]2Cc2ccccc2)o1,14.65%
7,CN1CCN(C(=O)Cc2cccc(F)c2)Cc2cccnc21,26.09%
8,Cc1cc(CS(=O)(=O)NCC2CCCCC2)on1,10.22%
9,Cc1ccc(-c2cc(CS(=O)(=O)NC3CCCNC3=O)on2)cc1 (stereo not given),42.79%
10,CCOCCCNC(=O)C1(C)CCC(=O)N1c1ccccc1OC (stereo not given),-15.25%
11,COc1ccccc1Oc1ncccc1CNC(=O)[C@@H](N)CCO,10.91%
12,O=C(NCc1ccccc1Cn1cncn1)N1CCCC1,-9.49%
13,Cc1cccc2c1NC1(CCCC1)NC2=O,19.81%
14,Cc1cc(CCC2CN(Cc3ccccc3C(=O)O)CCO2)ncn1 (stereo not given),0.3%
15,COc1cccc(C(O)CNC(=O)CC2CCCCC2)c1 (stereo not given),51.96%
16,Cc1cc(C)cc(CN2CCN(Cc3cccc(CCN)c3)CC2=O)c1,61.75%
17,Fc1ccc(CN2CCCC3(COCCN(Cc4c[nH]nn4)C3)C2)cc1 (stereo not given),23.81%
18,Cc1nc2c(c(N3CCCC(OCc4ccccn4)C3)n1)CCNCC2 (stereo not given),20.71%
19,CC(C)c1noc(C(C)S(=O)(=O)Cc2nc(C3CC3)no2)n1 (stereo not given),-17.22%
20,O=C(c1ccco1)N1CCOCC2(CCN(C3CCOCC3)C2)C1 (stereo not given),-68.56%
21,OCCNc1nc(Nc2ccccc2)c2nccnc2n1,4.64%
22,c1ccc(-c2nc(CN3CCOC(Cn4cccn4)C3)co2)cc1 (stereo not given),62.13%
23,c1coc(CN2CCO[C@@]3(CCC[C@@H]3COCc3nccs3)C2)c1,54.25%
24,CCOc1ncccc1NC(=O)N1CCN(c2cccc(C)c2C)CC1,30.91%
25,O=C(c1cnccn1)N1C[C@@H]2[C@@H](C1)OCC(=O)N2CC1CCCC1,31.65%
26,Cc1cc(C)c(S(=O)(=O)Nc2cccc3c2OCCO3)cc1C(=O)O,-49.16%
27,CCN1CCN(C(=O)NCc2cc[nH]n2)CC1,56.02%

row,Compound,INHIBITION
1,c1ccc(CCNC2CCc3ncnn3C2)nc1 (stereo not given),-56.99%
2,COc1nc2ccccc2cc1C1CC(=O)Nc2n[nH]c(C3CCC3)c21 (stereo not given),13.51%
3,COCc1nc(C(=O)N2CCCC(n3ccnc3C)C2)cs1 (stereo not given),53.69%
4,Nc1nc(CN2CCN(c3nccs3)CC2)cs1,-4.26%
5,Cn1ccnc1CN1C[C@H]2CN(S(=O)(=O)c3ccccc3)CCN2C1=O,15.02%
6,CCC(O)CN1CCN(C(=O)c2ccn(-c3cccc(F)c3)n2)CC1 (stereo not given),52.3%
7,CNS(=O)(=O)c1cnccc1N1CCN(C(C)C)CC1,15.75%
8,O=C(NCCCc1nc(=O)[nH][nH]1)Nc1cccc(F)c1,52.85%
9,CCOc1cc(C(=O)NS(=O)(=O)c2cccc(C#N)c2)ccc1OC,64.16%
10,COCc1csc(NC(=O)NCc2ccc(C)s2)n1,50.93%
11,COc1ccc(CS(=O)(=O)CC(=O)NCC2CC2)cc1F,29.89%
12,CC(C)n1nc(CN2CCOCC2)c2c1CN(C(=O)c1ccno1)C2,29.3%
13,CC(NCC1CCN(CCO)CC1)c1ccc(Cl)cc1 (stereo not given),56.49%
14,Cn1ccc2c(C(=O)N3CCC(C(N)=O)CC3)cccc21,40.31%
15,CCOCCCC(=O)Nc1cccnc1-n1ccnc1C,-12.09%
16,CCN1CCC(NC(=O)Cn2cc(C)c3ccccc32)CC1,-3.38%
17,Cc1cccc(CN2CCC3(CCN(c4ccccn4)C3)C2=O)c1 (stereo not given),17.39%
18,CCn1c(SCC(=O)N2CCOCC2)nc2cc(C)[nH]c2c1=O,33.58%
19,Cn1c2c(ccc1=O)CC(NC(=O)Cc1ccsc1)CC2 (stereo not given),76.24%
20,Cc1nsc(N2CCCN(C(=O)c3ccc4[nH]ccc4c3)CC2)n1,24.36%
21,Cc1nc(CCNC(=O)NCc2ccc(N(C)C)nc2)cs1,-16.42%
22,c1cc(CN2CCC(c3nnc4n3CCCCC4)CC2)c2nonc2c1,-60.89%
23,O=C(c1ccnnc1)N1CCC2(CC1)CN(c1ccccn1)CCO2,-0.91%
24,Cc1nc(CN(C)C2CCN(Cc3nc4ccccc4n3C)C2)no1 (stereo not given),-2.87%
25,Cc1cc(N(C)C)nc(NC2CCc3nc(C)nn3C2)n1 (stereo not given),13.28%
26,Cn1ncc2c1NC(=O)CC2c1ccccc1Cl (stereo not given),33.16%
27,NC(=O)CN1CCC(C(=O)NCc2nc(-c3ccc(F)cc3)cs2)CC1,14.19%

row,Compound,INHIBITION
1,CN1C[C@H]2CC[C@@H](CC1=O)N2C(=O)c1ccc(-c2ccccc2)[nH]c1=O,-40.36%
2,Cc1noc(CN(C)C2CCCN(Cc3noc(C4CC4)n3)C2)n1 (stereo not given),-23.42%
3,CC1(C(=O)NCc2cccnc2Oc2ccc(F)cc2F)CCCNC1 (stereo not given),-20.29%
4,Cc1noc(-c2ccc(N3CCCC(C(=O)O)C3)nc2)n1 (stereo not given),25.69%
5,c1ccc(COC[C@]23COC[C@H]2CN(c2ncccn2)C3)nc1,-19.09%
6,CN(Cc1ccsc1)C(=O)CN1CCOC(Cn2cccn2)C1 (stereo not given),62.46%
7,O=C(c1ccc2c(c1)[nH]c(=O)n2C1CCC(O)CC1)N1CCOCC1 (stereo not given),42.8%
8,CCn1cnnc1C1CCN(C(=O)c2cc(F)ccc2OC)CC1,27.5%
9,O=C(c1cc(F)ccc1O)N1CCN(C(=O)C2CCC2)CC1,-10%
10,COc1ccc(C(=O)NCCCNc2ncccn2)cc1F,5.28%
11,COc1ccnc(CN2CCCC(CCc3ccccc3)C2)c1OC (stereo not given),11.37%
12,CC(C)c1nn(CC(=O)N2CCCC2)c(=O)c2c1cnn2C(C)(C)C,-10.09%
13,CC(C)N1CCO[C@H]2CN(C(=O)c3ccoc3)C[C@H]21,-17.23%
14,Cc1ncc(CNC2CC(=O)N(CCc3cccc(Cl)c3)C2)n1C (stereo not given),-15.29%
15,Cc1nc(N2CCOCC2)nc2c1CCN(C(=O)NC1CCCC1)CC2,51.57%
16,Cc1noc(C)c1CN1C[C@@H](C(=O)O)[C@H](c2ccccc2)C1,-0.59%
17,Cc1cc(N(C)C)nc(N2CCn3c(nnc3C(C)C)C2)n1,-6.64%
18,CCS(=O)(=O)c1ncc(CN(C)Cc2ccccn2)n1CCOC,-40.94%
19,CNC(=O)COc1cccc(CNC(=O)c2c(C)noc2C(C)C)c1,74.35%
20,COc1c(C2CCCN2C(=O)c2ccc(C(N)=O)s2)c(C)nn1C (stereo not given),-21.71%
21,O=C(c1cn(CC(=O)N2CCCC2)c2ccccc12)C1CC1,54.29%
22,Cc1cc(N)cc(C2CN(Cc3cc[nH]n3)CCO2)n1 (stereo not given),26.14%
23,CCc1nc(C)ncc1C(=O)N1CCCC(n2nc(C)nc2C)C1 (stereo not given),36.92%
24,O=C(NCCn1cc(Cl)cn1)C1CCN(C(=O)C2CC2)CC1,23.64%
25,c1cncc(COCC2CN(Cc3ccco3)Cc3ccnn3C2)c1 (stereo not given),1.22%
26,CCc1n[nH]c(C2CN(CC(=O)NCCc3ccsc3)CCO2)n1 (stereo not given),12.46%
27,Cc1cc(C(F)(F)F)nc(CNC(=O)CCC2CCCN(C)C2)n1 (stereo not given),-28.09%

row,Compound,INHIBITION
1,CN1[C@@H](C(=O)NCC2CC2)C[C@@H]2CN(Cc3ccsc3)C[C@@H]21,59.5%
2,COCCC(=O)N1CCC2(COCc3cnc(-c4ccccc4)nc32)C1 (stereo not given),50.32%
3,CCS(=O)(=O)N1CCOC2(CCCN(c3cccc(C#N)c3)C2)C1 (stereo not given),56.76%
4,Cc1nn(CCC#N)c(C)c1CCC(=O)N(C)Cc1ccsc1,35.84%
5,CCC(CC)C(=O)N1CCOC2(COCCN(CC(=O)NC)C2)C1 (stereo not given),48.52%
6,CCNC(=O)[C@@H]1C[C@H](N)CN1C1CCN(c2ccccc2OC)CC1,23.64%
7,Cn1cc(CN2CCC3(CC2)CN(c2cccnc2)C(=O)CO3)cn1,-56.25%
8,c1cnc(-c2nn3c(CN4CCCCC4)nnc3s2)cn1,7.91%
9,Cc1cc(CN2C[C@@H]3CN(C(=O)c4ccsc4)CCO[C@@H]3C2)no1,-89.19%
10,NC(=O)c1ccc(CN2CCC(N3CCCC3)CC2)cc1,-29.69%
11,Cc1ccc(CN2C[C@H]3CN(C(=O)c4ccno4)CCN3C2=O)cc1,2.66%
12,CCc1noc(CN2CCC(C(=O)Nc3cnn(CC)c3)CC2)n1,49.9%
13,CC(C)C(=O)N1CCC12CCCN(C(=O)c1ccccc1)C2 (stereo not given),-1.55%
14,Cc1ccc(C(=O)NCC(O)c2cccc(F)c2)c(=O)[nH]1 (stereo not given),-7.13%
15,CN1C(=O)[C@@H]2CC[C@H]1CN(Cc1cccc(OCc3ccccn3)c1)C2,26.75%
16,CC(C)CN1CCOC[C@H](Oc2ccc(S(C)(=O)=O)cc2)C1,-36.65%
17,CC(C)(C)c1nc(CN2CCCC2c2nnc3ccccn23)no1 (stereo not given),-12.01%
18,CS(=O)(=O)N1C[C@@H](Oc2ccccn2)[C@H]2OCCC[C@H]21,50.72%
19,CNC(=O)COc1cccc(CNC(=O)c2c(C)noc2C)c1,24.36%
20,Cc1cc(C(=O)NCC2CCS(=O)(=O)C2)ccc1NC(=O)c1ccco1 (stereo not given),-34.12%
21,CC(=O)Nc1ccc(CNC2CC(=O)N(Cc3cccc(F)c3)C2)cc1 (stereo not given),-34.5%
22,O=C(NCCNc1ccccn1)Nc1cc(C(F)(F)F)c[nH]c1=O,-20.82%
23,O=C1CCC2(CCCN(c3ncc(Cl)cc3F)C2)CN1CC1CC1 (stereo not given),-31.23%
24,CCN(C)C[C@@H]1CN(Cc2cnc3c(S(C)(=O)=O)cnn3c2)C[C@@H]1CO,10.91%
